According to PubChem BioAssay (EPA / NIEHS):
Activity calls are given as the source filed them. How the source made its calls: active means hit-call score of the fitted dose curve at least 0.9, where 1 is the maximum; inactive means score below 0.9.

Tests used:
[1] = BSK_hDFCGF_SRB: Viability Assessment in the BioMAP Diversity Plus: hDFCGF Assay (AID 2283061); details: primary human foreskin fibroblasts;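 further: cells exposed to compound for 24 h before the read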
How it was run: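 Human foreskin primary fibroblasts were treated with compound and assessed 24 h after dosing. Total protein was measured by sulforhodamine B staining (0.1% SRB after 10% TCA fixation, 560 nm read) as a cytotoxicity marker, with bidirectional fitting against DMSO baseline.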

[2] = read-out: TIMP metallopeptidase inhibitor 1 (TIMP1), TIMP1 (gene 7076); test: BSK_hDFCGF_TIMP1: BioMAP Diversity Plus: hDFCGF Assay for TIMP metallopeptidase inhibitor 1 (TIMP1) Biomarker Activity (AID 2283062); details: primary human foreskin fibroblasts; actives raise or lower the signal
How it was run: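 Primary human foreskin fibroblasts in the hDFCGF system were dosed with compound for 24 h, then TIMP-1 was measured by ELISA. Activity was fitted bidirectionally relative to DMSO control; parallel SRB staining assessed cytotoxicity.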

[3] = read-out: Monokine induced gamma interferon (MIG), CXCL9 (gene 4283); test: BSK_hDFCGF_MIG: BioMAP Diversity Plus: hDFCGF Assay for Monokine induced gamma interferon (MIG) Biomarker Activity (AID 2283063); details: primary human foreskin fibroblasts; actives raise or lower the signal
How it was run: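 ELISA read-out of MIG from primary human dermal fibroblasts 24 h post-dosing. Gain or loss of signal fitted bidirectionally, DMSO as baseline.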

[4] = read-out: Matrix Metallopeptidase 1 (MMP1), MMP1 (gene 4312); test: BSK_hDFCGF_MMP1: BioMAP Diversity Plus: hDFCGF Assay for Matrix Metallopeptidase 1 (MMP1) Biomarker Activity (AID 2283064); details: primary human foreskin fibroblasts; actives raise or lower the signal
How it was run: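 Primary human foreskin fibroblasts exposed to chemicals for 24 h; MMP1 measured by ELISA. Cytotoxicity tracked by SRB staining in parallel cultures; bidirectional fit relative to DMSO.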

[5] = read-out: Vascular cell adhesion molecule 1 (VCAM1), VCAM1 (gene 7412); test: BSK_hDFCGF_VCAM1: BioMAP Diversity Plus: hDFCGF Assay for Vascular cell adhesion molecule 1 (VCAM1) Biomarker Activity (AID 2283065); details: primary human foreskin fibroblasts; actives raise or lower the signal;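 on AC50: VCAM-1 protein level quantified by ELISA after 24 h chemical exposure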
How it was run: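 Primary human foreskin fibroblasts (hDFCGF system) were dosed with chemical and VCAM-1 was measured by ELISA 24 h later. Bidirectional curve fitting used DMSO as negative control and activity baseline.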

[6] = read-out: Plasminogen activator inhibitor-1 (PAI1), SERPINE1 (gene 5054); test: BSK_hDFCGF_PAI1: BioMAP Diversity Plus: hDFCGF Assay for Plasminogen activator inhibitor-1 (PAI1) Biomarker Activity (AID 2283066); details: primary human foreskin fibroblasts; actives raise or lower the signal
How it was run: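 Human foreskin fibroblasts in the hDFCGF system were dosed with compound for 24 h; PAI-1 was quantified by ELISA. Bidirectional curve fitting used DMSO as negative control and baseline.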

[7] = read-out: Intercellular Adhesion Molecule 1 (ICAM1), ICAM1 (gene 3383); test: BSK_KF3CT_ICAM1: BioMAP Diversity Plus: KF3CT Assay for Intercellular Adhesion Molecule 1 (ICAM1) Biomarker Activity (AID 2283067); details: primary human keratinocytes with fibroblasts; actives raise or lower the signal
How it was run: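 Human keratinocyte plus foreskin fibroblast primary co-culture was exposed to chemical for 24 h. ICAM-1 was then quantified by ELISA, and the data were fit bidirectionally against DMSO as the negative control and baseline.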

[8] = read-out: Interferon-gamma inducible Protein 10 (IP10), CXCL10 (gene 3627); test: BSK_KF3CT_IP10: BioMAP Diversity Plus: KF3CT Assay for Interferon-gamma inducible Protein 10 (IP10) Biomarker Activity (AID 2283068); details: primary human keratinocytes with fibroblasts; actives raise or lower the signal
How it was run: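 Signal is secreted/surface IP-10 by ELISA in a human primary skin co-culture of keratinocytes and foreskin fibroblasts, taken 24 h post-dosing; DMSO served as negative control.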

[9] = BSK_KF3CT_SRB: Viability Assessment in the BioMAP Diversity Plus: KF3CT Assay (AID 2283069); details: primary human keratinocytes with fibroblasts;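 further: fitted for both signal gain and loss against DMSO baseline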
How it was run: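 Human keratinocyte and foreskin fibroblast co-culture exposed to chemical for 24 h. Total protein measured in parallel cultures by 0.1% sulforhodamine B staining after 10% TCA fixation, read at 560 nm; bidirectional fit relative to DMSO.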

[10] = read-out: Interleukin-1 alpha (IL1a), IL1A (gene 3552); test: BSK_KF3CT_IL1a: BioMAP Diversity Plus: KF3CT Assay for Interleukin-1 alpha (IL1a) Biomarker Activity (AID 2283070); details: primary human keratinocytes with fibroblasts; actives raise or lower the signal
How it was run: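 Primary human keratinocyte plus foreskin fibroblast co-culture, dosed and measured at 24 h in 96-well plates. IL-1a level quantified by ELISA; bidirectional fit relative to DMSO.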

[11] = read-out: Transforming growth factor beta 1 (TGFb1), TGFB1 (gene 7040); test: BSK_KF3CT_TGFb1: BioMAP Diversity Plus: KF3CT Assay for Transforming growth factor beta 1 (TGFb1) Biomarker Activity (AID 2283072); details: primary human keratinocytes with fibroblasts; actives raise or lower the signal
How it was run: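 Human keratinocyte plus foreskin fibroblast primary co-culture, dosed with chemical for 24 h. TGF-b1 quantified by ELISA. Activity fitted bidirectionally against DMSO negative control as baseline.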

[12] = read-out: C-C motif chemokine 2 (Homo sapiens) (UniProt P13500); test: BSK_KF3CT_MCP1: BioMAP Diversity Plus: KF3CT Assay for Monocyte Chemoattractant Protein 1 (MCP1/CCL2) Biomarker Activity (AID 2283073); details: primary human keratinocytes with fibroblasts; actives raise or lower the signal
How it was run: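 Human keratinocyte plus foreskin fibroblast primary co-culture exposed to chemical for 24 h. MCP-1 levels measured by ELISA. Bidirectional curve fitting relative to DMSO negative control as baseline.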

[13] = read-out: Matrix Metallopeptidase 9 (MMP9), MMP9 (gene 4318); test: BSK_KF3CT_MMP9: BioMAP Diversity Plus: KF3CT Assay for Matrix Metallopeptidase 9 (MMP9) Biomarker Activity (AID 2283074); details: primary human keratinocytes with fibroblasts; actives raise or lower the signal;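 on AC50: MMP9 protein level quantified by ELISA in the co-culture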
How it was run: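 Human keratinocyte and foreskin fibroblast co-culture exposed to chemicals for 24 h; MMP9 biomarker measured by ELISA, bidirectional fitting relative to DMSO; cytotoxicity tracked by SRB total protein staining in parallel cultures.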

[14] = read-out: urokinase plasminogen activator (uPA), PLAU (gene 5328); test: BSK_KF3CT_uPA: BioMAP Diversity Plus: KF3CT Assay for urokinase plasminogen activator (uPA) Biomarker Activity (AID 2283075); details: primary human keratinocytes with fibroblasts; actives raise or lower the signal
How it was run: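 Primary human keratinocyte/foreskin fibroblast co-culture exposed to chemical; uPA measured by ELISA at 24 h. Bidirectional fit versus DMSO, with parallel SRB total-protein staining for cytotoxicity.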

[15] = read-out: CD40, CD40 (gene 958); test: BSK_LPS_CD40: BioMAP Diversity Plus: LPS Assay for CD40 Biomarker Activity (AID 2283076); details: primary human HUVEC with PBMC; actives raise or lower the signal
How it was run: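 Primary human umbilical vein endothelial cells co-cultured with peripheral blood mononuclear cells, LPS-stimulated, were dosed with chemical and read 24 h later. CD40 levels were measured by ELISA and fitted bidirectionally against DMSO as negative control and baseline.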

[16] = read-out: E-selectin (Homo sapiens) (UniProt P16581); test: BSK_LPS_Eselectin: BioMAP Diversity Plus: LPS Assay for Eselectin Biomarker Activity (AID 2283077); details: primary human HUVEC with PBMC; actives raise or lower the signal
How it was run: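 Human umbilical vein endothelial cells co-cultured with peripheral blood mononuclear cells under LPS stimulation; E-selectin measured by ELISA 24 h after chemical dosing. Activity fitted bidirectionally against DMSO as negative control and baseline.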

[17] = read-out: Interleukin-8 (IL8), CXCL8 (gene 3576); test: BSK_LPS_IL8: BioMAP Diversity Plus: LPS Assay for Interleukin-8 (IL8) Biomarker Activity (AID 2283078); details: primary human HUVEC with PBMC; actives raise or lower the signal
How it was run: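 Human umbilical vein endothelial cells co-cultured with PBMC were stimulated with LPS; IL-8 levels were measured by ELISA 24 h after chemical dosing. Activity was fitted bidirectionally against DMSO as negative control and baseline.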

[18] = BSK_LPS_SRB: Viability Assessment in the BioMAP Diversity Plus: LPS Assay (AID 2283079); details: primary human HUVEC with PBMC;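 further: total protein by sulforhodamine B absorbance as a cytotoxicity measure; measured one day after compound addition; fitted in both directions against DMSO so loss or gain of signal counts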
How it was run: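 Human umbilical vein endothelial cells co-cultured with PBMC (LPS system) were dosed for 24 h. Total protein was stained with 0.1% sulforhodamine B after 10% TCA fixation, read at 560 nm, and fitted bidirectionally against DMSO baseline.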

[19] = read-out: Interleukin-1 alpha (IL1a), IL1A (gene 3552); test: BSK_LPS_IL1a: BioMAP Diversity Plus: LPS Assay for Interleukin-1 alpha (IL1a) Biomarker Activity (AID 2283080); details: primary human HUVEC with PBMC; actives raise or lower the signal
How it was run: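 Human umbilical vein endothelial cells co-cultured with peripheral blood mononuclear cells were LPS-stimulated and exposed to test chemicals for 24 h. IL-1 alpha was quantified by ELISA, with bidirectional curve fitting against DMSO as the negative control and baseline.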

Sequence of E-selectin (Homo sapiens) (P16581 whole entry, looked up): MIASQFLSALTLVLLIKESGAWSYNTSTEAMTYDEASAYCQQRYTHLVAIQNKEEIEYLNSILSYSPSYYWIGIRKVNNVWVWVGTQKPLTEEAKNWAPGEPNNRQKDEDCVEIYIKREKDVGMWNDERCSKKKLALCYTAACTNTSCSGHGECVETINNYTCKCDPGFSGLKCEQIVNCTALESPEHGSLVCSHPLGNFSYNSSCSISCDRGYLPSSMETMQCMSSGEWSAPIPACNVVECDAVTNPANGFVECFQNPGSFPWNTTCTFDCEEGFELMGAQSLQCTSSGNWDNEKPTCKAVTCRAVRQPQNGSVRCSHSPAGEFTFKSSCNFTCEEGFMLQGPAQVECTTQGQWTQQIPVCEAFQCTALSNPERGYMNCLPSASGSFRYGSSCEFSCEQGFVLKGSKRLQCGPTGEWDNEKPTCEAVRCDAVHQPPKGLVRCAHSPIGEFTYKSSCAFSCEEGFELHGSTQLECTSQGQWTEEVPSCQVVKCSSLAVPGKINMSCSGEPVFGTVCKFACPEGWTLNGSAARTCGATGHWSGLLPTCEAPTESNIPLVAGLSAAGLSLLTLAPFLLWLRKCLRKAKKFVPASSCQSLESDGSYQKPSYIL

Question: Which AC50 [1] does the source give for `CC(=O)N1CCN(c2ccc(OC[C@H]3CO[C@](Cn4ccnc4)(c4ccc(Cl)cc4Cl)O3)cc2)CC1` here?
Answer: 32.9 µM (active)

Question: And the AC50 [2]?
Answer: 35.4 µM (active)

Question: And the AC50 [3]?
Answer: 36.9 µM (active)

Question: And the AC50 [4]?
Answer: 32.6 µM (active)

Question: And the AC50 [5]?
Answer: 35.5 µM (active)

Question: What about the AC50 [6] of the same compound?
Answer: 34.2 µM (active)

Question: What about the AC50 [7] of the same compound?
Answer: 30.9 µM (active)

Question: What about the AC50 [8] of the same compound?
Answer: 34.5 µM (active)

Question: And the AC50 [9]?
Answer: 26.6 µM (active)

Question: What about the AC50 [10] of the same compound?
Answer: 33.6 µM (active)

Question: And the AC50 [11]?
Answer: 29.2 µM (active)

Question: And the outcome [12]?
Answer: inactive

Question: What about the AC50 [13] of the same compound?
Answer: 29.8 µM (active)

Question: What about the AC50 [14] of the same compound?
Answer: 30.8 µM (active)

Question: And the AC50 [15]?
Answer: 11.8 µM (active)

Question: What about the AC50 [16] of the same compound?
Answer: 32.2 µM (active)

Question: What about the AC50 [17] of the same compound?
Answer: 29.9 µM (active)

Question: Which results are given for `O=CCCCC=O`?
Answer: AC50 [1]: 33.4 µM (active); AC50 [2]: 13.9 µM (active); AC50 [3]: 32.4 µM (active); AC50 [4]: 31.6 µM (active); AC50 [5]: 20.7 µM (active); AC50 [6]: 34 µM (active); AC50 [7]: 33.6 µM (active); AC50 [8]: 33 µM (active); AC50 [9]: 34.1 µM (active); AC50 [10]: 31.2 µM (active); AC50 [11]: 29.6 µM (active); AC50 [12]: 32 µM (active); AC50 [13]: 24.9 µM (active); AC50 [14]: 32 µM (active); outcome [15]: inactive; outcome [16]: inactive

Question: What does the source list for `Oc1ccc2ccccc2c1`?
Answer: outcome [1]: inactive; outcome [2]: inactive; outcome [3]: inactive; outcome [4]: inactive; outcome [5]: inactive; outcome [6]: inactive; outcome [7]: inactive; outcome [8]: inactive; outcome [9]: inactive; outcome [10]: inactive; outcome [11]: inactive; outcome [12]: inactive; outcome [13]: inactive; outcome [14]: inactive; AC50 [15]: 22.1 µM (active); AC50 [16]: 16.1 µM (active); outcome [17]: inactive; outcome [18]: inactive

Question: With `OC12N=C(c3ccccc3)SC1Cc1cc(Cl)ccc12` (configuration not stated) as the compound, how does the outcome [1] read?
Answer: inactive

Question: And the outcome [2]?
Answer: inactive

Question: And the outcome [3]?
Answer: inactive

Question: What about the outcome [4] of the same compound?
Answer: inactive

Question: What about the outcome [5] of the same compound?
Answer: inactive

Question: What about the outcome [6] of the same compound?
Answer: inactive

Question: What about the outcome [7] of the same compound?
Answer: inactive

Question: And the outcome [8]?
Answer: inactive

Question: And the outcome [9]?
Answer: inactive

Question: What about the outcome [10] of the same compound?
Answer: inactive

Question: What about the outcome [11] of the same compound?
Answer: inactive

Question: What about the outcome [12] of the same compound?
Answer: inactive

Question: And the outcome [13]?
Answer: inactive

Question: What about the outcome [14] of the same compound?
Answer: inactive

Question: What about the AC50 [15] of the same compound?
Answer: 16.8 µM (active)

Question: And the outcome [16]?
Answer: inactive

Question: What about the outcome [18] of the same compound?
Answer: inactive

Question: Which outcome [1] does the source give for `O=C(O)Cn1c(=O)n(Cc2ccc(Br)cc2F)c(=O)c2ccc(Cl)cc21` here?
Answer: inactive

Question: What about the outcome [2] of the same compound?
Answer: inactive

Question: What about the outcome [3] of the same compound?
Answer: inactive

Question: And the outcome [4]?
Answer: inactive

Question: What about the outcome [5] of the same compound?
Answer: inactive

Question: And the outcome [6]?
Answer: inactive

Question: What about the outcome [7] of the same compound?
Answer: inactive

Question: And the outcome [8]?
Answer: inactive

Question: And the outcome [9]?
Answer: inactive

Question: What about the outcome [10] of the same compound?
Answer: inactive

Question: And the outcome [11]?
Answer: inactive

Question: What about the outcome [12] of the same compound?
Answer: inactive

Question: And the outcome [13]?
Answer: inactive

Question: And the outcome [14]?
Answer: inactive

Question: What about the outcome [15] of the same compound?
Answer: inactive

Question: And the outcome [16]?
Answer: inactive

Question: What about the outcome [19] of the same compound?
Answer: inactive

Question: Which results are given for `c1ccc2n[nH]nc2c1`?
Answer: outcome [1]: inactive; outcome [2]: inactive; outcome [3]: inactive; outcome [4]: inactive; outcome [5]: inactive; outcome [6]: inactive; outcome [7]: inactive; outcome [8]: inactive; outcome [9]: inactive; outcome [10]: inactive; outcome [11]: inactive; outcome [12]: inactive; outcome [13]: inactive; outcome [14]: inactive; outcome [15]: inactive; outcome [16]: inactive; outcome [18]: inactive
